Measurements published in PubChem BioAssay (NCI).
This is part of a sample that, as a whole, favours compounds with a hit. Of some 83,000 tested, about 20% had one in any assay.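 The test compound was applied at a single concentration to cells in 96-well plates for 48 hours, and percent growth was recorded.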 The source made the active and inactive calls. The calls were made as follows: active = growth percent below 10; inactive = the rest.

What was measured:
Assay in all cases: NCI-60 one-dose screen, 48 h (100 = growth as untreated, 0 = no growth, -100 = all killed)
Details in all cases: 10 µM unless noted
NCI-H23 lung = tested on: NCI-H23 lung
NCI-H226 lung = tested on: NCI-H226 lung
NCI-H322M lung = tested on: NCI-H322M lung
HOP-62 NSCLC = tested on: HOP-62 NSCLC
NCI-H460 lung = tested on: NCI-H460 lung
HOP-92 NSCLC = tested on: HOP-92 NSCLC
NCI-H522 lung = tested on: NCI-H522 lung
A549/ATCC NSCLC = tested on: A549/ATCC NSCLC
786-0 renal = tested on: 786-0 renal
COLO 205 colon = tested on: COLO 205 colon
DU-145 prostate = tested on: DU-145 prostate
K-562 leukemia = tested on: K-562 leukemia
MALME-3M melanoma = tested on: MALME-3M melanoma
MDA-MB-231 breast = tested on: MDA-MB-231 breast
SF-268 CNS = tested on: SF-268 CNS
SF-295 CNS = tested on: SF-295 CNS
SF-539 CNS = tested on: SF-539 CNS
M14 melanoma = tested on: M14 melanoma

Measured: growth

COC(=O)c1ccc2nc(-c3cc4ccccc4n3C)n(CCCCOc3cc4c(cc3OC)C(=O)N3CCC[C@H]3C=N4)c2c1
active: NCI-H23 lung 7.22% | NCI-H226 lung -31.8% | NCI-H322M lung -38.1% | NCI-H460 lung -25.9% | HOP-92 NSCLC -28.5% | NCI-H522 lung -28.1% | A549/ATCC NSCLC -11.8% | 786-0 renal 8.78% | COLO 205 colon -39.4% | MALME-3M melanoma -80.1% | MDA-MB-231 breast -14.7% | SF-268 CNS 1.79% | SF-295 CNS -26.7% | SF-539 CNS -13.8% | M14 melanoma -12.7%
inactive: HOP-62 NSCLC 15.6% | DU-145 prostate 22.1% | K-562 leukemia 44.6%

COc1ccc(OC)c(NC(=O)c2cc(S(=O)(=O)N3CCc4ccccc43)ccc2OC)c1
inactive: NCI-H23 lung 86.7% | NCI-H226 lung 92.1% | NCI-H322M lung 109% | HOP-62 NSCLC 100% | NCI-H460 lung 108% | HOP-92 NSCLC 74.5% | NCI-H522 lung 78.6% | A549/ATCC NSCLC 78.9% | 786-0 renal 89.8% | COLO 205 colon 87.5% | DU-145 prostate 84.9% | K-562 leukemia 103% | MALME-3M melanoma 111% | MDA-MB-231 breast 71.8% | SF-268 CNS 95.9% | SF-295 CNS 73.4% | SF-539 CNS 82.9% | M14 melanoma 98.8%

CCCCCCCC/C=C\CCCCCCCCOc1ccccc1CCOP(=O)(O)OCC[N+](C)(C)C
active: NCI-H460 lung 9.07%
inactive: NCI-H23 lung 90.2% | NCI-H226 lung 95.6% | NCI-H322M lung 106% | HOP-62 NSCLC 42.1% | HOP-92 NSCLC 30.3% | NCI-H522 lung 39.4% | A549/ATCC NSCLC 48.9% | 786-0 renal 82.4% | COLO 205 colon 58.4% | DU-145 prostate 86.6% | K-562 leukemia 72.7% | MALME-3M melanoma 93% | MDA-MB-231 breast 73.9% | SF-268 CNS 44.9% | SF-295 CNS 69.2% | SF-539 CNS 84.8% | M14 melanoma 84.4%

O=C1Nc2cc(Cl)ccc2Oc2cc(Oc3ccccc3)ccc21
inactive: NCI-H23 lung 54.8% | NCI-H226 lung 72.3% | NCI-H322M lung 76.2% | HOP-62 NSCLC 64.1% | NCI-H460 lung 25.1% | HOP-92 NSCLC 115% | NCI-H522 lung 45.1% | A549/ATCC NSCLC 62.2% | 786-0 renal 74.3% | COLO 205 colon 45.2% | DU-145 prostate 71.5% | K-562 leukemia 25.5% | MALME-3M melanoma 87.1% | MDA-MB-231 breast 63.9% | SF-268 CNS 63% | SF-295 CNS 49% | SF-539 CNS 64.7% | M14 melanoma 41.1%

CCN1C(=O)N(CC)C2Nn3c(s/c(=C4\C(=O)N(C5CCCC5)c5ccccc54)c3=O)=NC21 (stereo not drawn)
inactive: NCI-H23 lung 53.9% | NCI-H226 lung 91.8% | NCI-H322M lung 94.8% | HOP-62 NSCLC 50% | NCI-H460 lung 43.9% | HOP-92 NSCLC 67.4% | NCI-H522 lung 28% | A549/ATCC NSCLC 54.4% | 786-0 renal 63.6% | COLO 205 colon 26.2% | DU-145 prostate 43.6% | K-562 leukemia 22% | MALME-3M melanoma 70.9% | MDA-MB-231 breast 58.1% | SF-268 CNS 59.5% | SF-295 CNS 60.6% | SF-539 CNS 37% | M14 melanoma 91.9%

OCc1c(-c2ccccc2)nc2sccn12
active: HOP-92 NSCLC -8.39%
inactive: NCI-H23 lung 81.9% | NCI-H226 lung 106% | NCI-H322M lung 105% | HOP-62 NSCLC 95.5% | NCI-H460 lung 106% | NCI-H522 lung 105% | A549/ATCC NSCLC 101% | 786-0 renal 101% | COLO 205 colon 110% | DU-145 prostate 109% | K-562 leukemia 123% | MALME-3M melanoma 109% | MDA-MB-231 breast 109% | SF-268 CNS 102% | SF-295 CNS 112% | SF-539 CNS 73.7% | M14 melanoma 102%

CCN1C(=O)/C(=c2\sc3n(c2=O)C2C(NN=3)N(CC)C(=S)N2CC)c2ccccc21 (stereo not drawn)
inactive: NCI-H23 lung 101% | NCI-H226 lung 92.3% | NCI-H322M lung 103% | HOP-62 NSCLC 79.2% | NCI-H460 lung 107% | HOP-92 NSCLC 99.2% | NCI-H522 lung 91.9% | A549/ATCC NSCLC 106% | 786-0 renal 99.5% | COLO 205 colon 103% | DU-145 prostate 115% | K-562 leukemia 98% | MALME-3M melanoma 93.2% | MDA-MB-231 breast 96.3% | SF-268 CNS 90.2% | SF-295 CNS 100% | SF-539 CNS 96.3% | M14 melanoma 96.2%

CSc1ccccc1C#C/C=C\C#Cc1ccccc1N1CCCCC1=O
inactive: NCI-H23 lung 103% | NCI-H226 lung 91.2% | NCI-H322M lung 110% | HOP-62 NSCLC 88.2% | NCI-H460 lung 93.3% | HOP-92 NSCLC 63.8% | NCI-H522 lung 99.7% | A549/ATCC NSCLC 48.6% | 786-0 renal 106% | COLO 205 colon 108% | DU-145 prostate 107% | K-562 leukemia 143% | MALME-3M melanoma 89.2% | MDA-MB-231 breast 90.8% | SF-268 CNS 101% | SF-295 CNS 111% | SF-539 CNS 93.4% | M14 melanoma 104%

Clc1nc(Cl)c2ncn(C/C=C/Cn3cnc4c(Cl)nc(Cl)nc43)c2n1
active: HOP-92 NSCLC -13.3%
inactive: NCI-H23 lung 94.7% | NCI-H226 lung 94.2% | NCI-H322M lung 94.6% | HOP-62 NSCLC 94.3% | NCI-H460 lung 84.5% | NCI-H522 lung 27.7% | A549/ATCC NSCLC 71.6% | 786-0 renal 93.2% | COLO 205 colon 63.3% | DU-145 prostate 44.2% | K-562 leukemia 17.4% | MALME-3M melanoma 111% | MDA-MB-231 breast 96.4% | SF-268 CNS 62.3% | SF-295 CNS 60.4% | SF-539 CNS 46.8% | M14 melanoma 101%

CCN1C(=O)N(CC)C2C1NN=c1s/c(=C3\C(=O)N(C4CCCC4)c4ccccc43)c(=O)n12 (stereo not drawn)
active: HOP-62 NSCLC 8.41% | NCI-H460 lung -1.48% | NCI-H522 lung -5.34% | COLO 205 colon -29.2% | DU-145 prostate 7.65% | K-562 leukemia 4.67% | SF-295 CNS -6.11% | SF-539 CNS -39.3% | M14 melanoma 2.66%
inactive: NCI-H23 lung 20.1% | NCI-H226 lung 99.8% | NCI-H322M lung 53% | HOP-92 NSCLC 28.1% | A549/ATCC NSCLC 25.3% | 786-0 renal 14.1% | MALME-3M melanoma 57.4% | MDA-MB-231 breast 19.7% | SF-268 CNS 43.4%

CC(C)(C)c1cc(-c2nc3ccc(N4CCN(CCO)CC4)cc3[nH]2)cc(C(C)(C)C)c1O
inactive: NCI-H23 lung 96.3% | NCI-H226 lung 99% | NCI-H322M lung 82.3% | HOP-62 NSCLC 72.6% | HOP-92 NSCLC 45.2% | NCI-H522 lung 74% | A549/ATCC NSCLC 43.1% | 786-0 renal 52% | DU-145 prostate 70.5% | MDA-MB-231 breast 39.2% | SF-268 CNS 68.3% | SF-295 CNS 98.2% | SF-539 CNS 55.3%
active: NCI-H460 lung 4.48% | COLO 205 colon -57.2% | K-562 leukemia -24.2% | MALME-3M melanoma -26.4% | M14 melanoma -40.5%
